# Compound activity: PubChem, Sanford-Burnham Center for Chemical Genomics
# PHOSPHO1 inh = PubChem AID 1565; recombinant PHOSPHO1, absorbance phosphatase assay; inhibition, % at 13.3 µM; hit rate 1.1% among 290,000; Phosphoethanolamine/phosphocholine phosphatase (Homo sapiens), Q8TCT1; in the data active means inhibition above about 60%
# Target sequence (Q8TCT1 whole entry, looked up): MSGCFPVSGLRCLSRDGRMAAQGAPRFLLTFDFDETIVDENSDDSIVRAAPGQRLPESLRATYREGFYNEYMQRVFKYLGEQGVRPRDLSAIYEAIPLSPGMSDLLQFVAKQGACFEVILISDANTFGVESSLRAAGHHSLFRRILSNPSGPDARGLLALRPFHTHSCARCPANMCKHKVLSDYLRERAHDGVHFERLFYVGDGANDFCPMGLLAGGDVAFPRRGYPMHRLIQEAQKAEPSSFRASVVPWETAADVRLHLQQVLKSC
# PABP1 MLLE inh = inhibitors of PABP1 MLLE–PAM2 peptide binding, primary screen, biochemical, fluorescence polarization, FITC-PAM2, GST-MLLE; inhibition, % at 20 µM; hit rate 0.36% among 360,000; Polyadenylate-binding protein 1 (Homo sapiens), P11940; AID 588489, 2011; in the data active means inhibition above about 35%, passing the limit was not always enough;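 further: plate controls were DMSO wells with GST-MLLE for no effect and wells lacking GST-MLLE protein for full effect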
# PABP FP inh = PABP poly(A) RNA binding inhibitors, primary screen, biochemical, fluorescence polarization, uHTS. hit rate 1% among 290,000. inhibition, % at 35 µM. Polyadenylate-binding protein 1 (Homo sapiens), P11940;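 further: calls also rest on retests at 20 µM and on dose response follow-up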
# eIF4H inh = human eIF4H binding inhibitors, primary screen, translation initiation inhibitor project, biochemical, uHTS, fluorescence polarization. Eukaryotic translation initiation factor 4H (Homo sapiens), Q15056. eIF4H fluorescence polarization binding assay. inhibition, % at 35 µM. hit rate 0.94% among 290,000;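 further: calls also rest on retests at 20 µM and on dose response follow-up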
# CRFBP-R2 block = antagonists of CRF-BP/CRF-R2 complex, primary screen, cell-based, HEK293, calcium dye fluorescence, uHTS. inhibition, % at 11.8 µM. CRF-induced calcium fluorescence. hit rate 0.59% among 350,000;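 active means inhibition of the ligand-induced calcium signal above about 50% at the single tested concentration, limit read from the data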
# * marks the source's active call; other numbers are inactive results; ? = inconclusive; . = no result shown. A selection: hits, their analogues and other compounds. The true share with any hit is near 2.6%. Unless noted, how the calls were made is not given here.
SMILES,PHOSPHO1 inh,PABP1 MLLE inh,PABP FP inh,eIF4H inh,CRFBP-R2 block
CSC1=NCCN1C(=O)Cc1ccc(Cl)cc1,-3,9,-6,-8,50*
CC(=O)Nc1cccc(NC(=O)CSc2ncc(C(=O)Nc3ccc(F)cc3)c(=O)n2C)c1,.,11,.,.,24
Cc1ccc(S(=O)(=O)c2nc(S(C)(=O)=O)sc2N2CCOCC2)cc1,53,-3,5,1,95*
Cc1ccc(F)c(S(=O)(=O)NC(=O)C2(C)CCN2C(=O)Cc2ccsc2)c1 (centres undefined),.,1,.,.,.
COc1ccc(-c2nc(CS(=O)CC(=O)NC3CCCCCC3)c(C)o2)cc1 (centres undefined),65*,4,-9,-4,-5
Cc1sc2nc(SCC(=O)c3cc(C)n(CC4CCCO4)c3C)n(C(C)C)c(=O)c2c1C (centres undefined),79*,-25,81*,65*,6
COc1ccc([C@H]2C[C@@H](O)[C@H](n3cc(C4CC4)nn3)CN2C(=O)C2CCCCC2)cc1,.,3,.,.,6
COc1cccc(NC(=O)[C@H](C)NC(=O)N2CCn3c2nc2ccccc23)c1,65*,3,-5,-3,-1
O=C(Nc1ccc2ncccc2c1)c1ccccc1,-11,-110,.,.,-12
CN1C(=O)c2ccccc2NC(=O)[C@]12O[C@@H]2c1cccc(O)c1,22,4,70,88*,-11
COc1ccc(-c2nc(S(=O)(=O)c3ccccc3)c(N3CCCC3)o2)cc1,.,19,.,.,1
N#Cc1cnn(-c2ccccc2)c1NC(=O)c1ccccc1F,.,2,.,.,2
O=C(c1[nH]c(C(F)(F)F)nc1-c1ccccc1)N1CCN(Cc2c(F)cccc2Cl)CC1,.,6,.,.,.
CC(C)(C)c1ccc(C(=O)CCCSC2=C(C#N)C(c3ccco3)C3=C(CCCC3=O)N2)cc1 (centres undefined),71*,-34,19,6,-3
CCOC(=O)c1c(-c2ccco2)csc1NC(=O)CSc1nnc(N)s1,25,-8,8,54*,-15
CC(C)Nc1ncnc2c1ncn2[C@H]1CN(CCN2CCOCC2)C[C@@H](CO)O1,.,10,.,.,.
COc1ccc(NC(=O)c2cc(-c3ccco3)nc3ccccc23)cc1S(=O)(=O)N1CCOCC1,7,-23,50*,71,26
CCCn1cnnc1CNC(=O)[C@H]1O[C@@H](n2ccc(=O)[nH]c2=O)[C@H](O)[C@@H]1O,.,3,.,.,.
COc1cccc(CNc2nc3cc(-c4ccccc4CO)sc3c(=O)n2C)c1,.,-10,.,.,.
Cc1ccc(CC(C)(O)CC(C)(O)Cc2ccc(C)cc2)cc1 (centres undefined),.,-7,.,.,16
CCOC(=O)c1cc(-c2ccc(OC)cc2)nc2c1c(C)nn2CCC(N)=S,20,35*,-1,-4,-30
CCOC(=O)c1sc(-c2ccc(C(F)(F)F)cc2)nc1O,10,67,7,-1,54*
O=C(O)c1cccc(COc2ccc3c(c2)CCC3)c1,-1,-12,36,45,13
CC(C)c1ccc(C(=O)CSc2ncn[nH]2)cc1,100*,26,-4,-5,14
NC(=S)N/N=C/c1ccc(-c2ccc(SC(F)F)cc2)o1,22,-36,6,4,58*
SMILES,PHOSPHO1 inh,PABP1 MLLE inh,PABP FP inh,eIF4H inh,CRFBP-R2 block
CN1CCOc2c1cnn(CCO)c2=O,.,0,.,.,.
O=C(C1=C[C@@H]2[C@H]3C(=O)N(c4cccc(Cl)c4)C(=O)[C@H]3[C@@H](C(=O)c3ccc(Cl)cc3)N2C=C1)c1ccccc1,7,-30,67,44,-40
CCN(CC)c1ccc(N2C(=O)CSC2=S)cc1,1,-5,15,62*,-1
COc1c(/C=C2\SC(=Nc3ccccc3Cl)NC2=O)cccc1[N+](=O)[O-],29,6,0,9,12
CCOc1ccc(Nc2nc(Cc3nnc(SCC(=O)NCC4CCCO4)n3C)cs2)cc1 (centres undefined),62*,-74,2,-1,-3
CC1CC(C)CN(S(=O)(=O)c2ccc(C(=O)OCC(=O)Nc3ccccc3)cc2)C1 (centres undefined),.,-10,.,.,12
CCOc1ccc(NC(=O)CCCN2C(=O)C(c3ccccc3)Oc3cccnc32)cc1 (centres undefined),7,-4,.,.,57*
COc1ccc(/C=C/C(=O)OCC(=O)Nc2ncc(Cl)cc2Cl)cc1,.,-1,.,.,-7
COc1ccc2[nH]c3c(=O)n(CCCCC(=O)N4CCCC4)c(=S)[nH]c3c2c1,100*,11,6,-5,8
COc1ccc(-n2cnnc2SCC(=O)Nc2cc(C)on2)cc1,36,-6,18*,63*,24
